Experimental data published in PubChem BioAssay (NCATS).
Values joined by “and” are separate entries in the source; they are usually repeats but may differ in a detail not shown here. Equal values may be shown once. Results filed as inconclusive are left out. Active and inactive are the calls of the source. Unless noted, the call rests on the fitted dose curve; in most records, active means well fitted curve in either direction with a large enough effect (not every such curve was filed as active); inconclusive means small, poorly fitted or top-dose-only effect, or another doubt; inactive means flat fitted curve, though single readings scatter.

Key:
[1] = target: Lysosomal acid glucosylceramidase (Homo sapiens) (UniProt P04062); assay: Glucocerebrosidase-p2 (AID 348; in the data active means potency below about 10 µM; further: potency means the concentration at half of the fitted maximal effect); conditions: purified GBA, blue fluorogenic substrate, 40 min
In short: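 Normal human glucocerebrosidase (0.2 nM) with blue fluorogenic substrate (80 uM final) in citrate/phosphate pH 5.9 with 10mM sodium taurocholate, 0.01% tween-20; 40 min RT, NaOH/glycine stop; fluorescence Ex 365/Em 440; AC50 from a titration from 0.6 nM upwards.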

[2] = AP1 Signaling Pathway (AID 357); conditions: ME-180 AP-1-bla reporter, EGF-induced, beta-lactamase ratio, 5 h; series mostly up to 17.2 µM;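 further: ME-180 reporter cells stimulated with EGF at its EC50 level; on the % scale 0 is the no-effect control and ±100 the full control effect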
In short: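 Cells are seeded overnight, exposed to compound titrations and an EC50 level of EGF for 5 hours at 37 °C, then loaded with CCF4 dye for 2.5 hours. Beta-lactamase activity under the AP-1 element is read as a blue/green ratio.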

[3] = target: Cytochrome P450 1A2 (Homo sapiens) (UniProt P05177); assay: p450-cyp1a2 (AID 410; calls by dose curve; further: potency means the concentration at half of the fitted maximal effect;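 on activity change, negative = inhibition: -100% = full effect of reference inhibitor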); conditions: recombinant CYP1A2, luciferin-ME demethylation, luminescence; series mostly up to 25.6 µM
In short: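 20nM CYP1A2, 100uM Luciferin-ME (=Km), 100mM KPO4; cpd 10 min RT; +NADPH regen, 60 min RT; stop/detect 20 min; luminescence. Normalized to furafylline 57 uM = full inhibition.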

[4] = NFAT Signaling Pathway (AID 444); conditions: Jurkat NFAT-bla M1, carbachol, beta-lactamase ratio, 5 h;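 further: carbachol stimulus at about its EC50 of 1 µM final; on the % scale 0 is the no-effect control and ±100 the full control effect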
In short: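 Jurkat cells carrying an NFAT-driven β-lactamase reporter and co-transfected muscarinic M1 receptor were treated with compound plus carbachol (1 uM final, an EC50 level) for 5 h at 37 °C. CCF4 loading followed for 1 h at RT; 460/530 nm ratio gave %activity.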

[5] = Stat Signaling Pathway (AID 446); conditions: ME-180 (cervical carcinoma) SIE beta-lactamase reporter, IL-6 stimulated, 5 h; series mostly up to 17.2 µM;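 further: ME-180 cervical cancer cells given 40 pM IL-6 alongside compound; SIE-controlled beta-lactamase reporter measured as 460/530 nm FRET emission ratio; on the % scale 0 is the no-effect control and ±100 the full control effect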
In short: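 Compound effects on IL-6-induced STAT reporter activity were measured in ME-180 cells. After overnight culture, cells were co-treated with 40 pM IL-6 for 5 hrs before beta-lactamase substrate loading at room temperature.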

[6] = target: Glucocorticoid receptor (Homo sapiens) (UniProt P04150); assay: GR-EFC Redistribution (AID 451; calls by dose curve; further: potency means the concentration at half of the fitted maximal effect); conditions: CHO-K1 GR-EFC translocation, beta-gal luminescence, 2 h
In short: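 CHO-K1 cells stably expressing nuclear-localized β-gal enzyme acceptor and GR fused C-terminally to the enzyme donor fragment; ligand-driven nuclear translocation restores β-gal by complementation. Compounds titrated up to 46 uM final, 2 h at 37 °C; luminescence read.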

[7] = target: Mitogen-activated protein kinase 10 (Mus musculus) (UniProt Q61831); assay: JNK3 AlphaScreen Assay (AID 530); conditions: JNK3 lysate, c-Jun phosphorylation; series mostly up to 57.1 µM;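 further: kinase came from lysate of stimulated human HepG2 cells; signal reports phosphorylation of biotinylated GST-cJun 1-79 at Ser73 with 10 µM ATP; on the % scale 0 is the no-effect control and ±100 the full control effect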
In short: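 Biotinylated GST-cJun(1-79) served as substrate for JNK3 in HepG2 lysates stimulated with IL-1beta and TNF-alpha. ATP was 10 uM final, pH 7.6. Ser73 phosphorylation was quantified by AlphaScreen (680 nm excitation).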

[8] = target: 3',5'-cyclic-AMP phosphodiesterase 4B (Homo sapiens) (UniProt Q07343); assay: qHTS Assay for Inhibitors of PDE-IV (AID 607; active means well fitted activation curve with a large enough effect in the main read-out, with a control signal flat, not every such curve was filed as active; further: % of control where 0% means no effect); conditions: HEK293 ACTOne CNG channel cells, membrane potential fluorescence; series mostly up to 22.9 µM
In short: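 ACTOne HEK293 cells carry a modified cAMP-gated CNG channel and express endogenous PDE4; plated 1000 cells/well, compounds up to 22.9 uM final. Membrane-potential dye fluorescence (ex 535/em 590) was read; parental cells received 10 uM forskolin + 100 uM RO 20-1724.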

[9] = qHTS Assay for Lipid Storage Modulators (AID 1519; calls by dose curve); conditions: Drosophila S3 cells, BODIPY lipid droplet/cell ratio, laser cytometry, cells loaded with oleic acid
In short: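 Cells seeded at 5,000 per well were treated with compounds over a concentration series and loaded with oleic acid (400 uM, as added). Lipid droplet fluorescence (488 nm excitation, 500-530 nm channel) was read by laser-scanning cytometry and normalized to 20 uM Triacsin C.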

[10] = target: Cytochrome P450 2D6 (Homo sapiens) (UniProt P10635); assay: qHTS Assay for Inhibitors and Substrates of Cytochrome P450 2D6 (AID 891; active means well fitted curve in the direction sought with a large enough effect; an effect the other way counts as inactive or inconclusive;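 further: luciferin methyl ether substrate demethylated by CYP2D6 with NADPH regeneration; on the % scale 0 is the no-effect control and ±100 the full control effect; nearly all actives have a fitted effect of over 60% in size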); conditions: recombinant CYP2D6, luciferin-ME EGE luminescence; series mostly up to 57.1 µM
In short: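 Luminescent read-out of luciferin formed by 5 nM human CYP2D6 demethylating 30 uM Luciferin-ME EGE (Km level) over 60 min at room temperature after NADPH regeneration addition. Data normalized to full inhibition by 1.43 uM quinidine.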

[11] = target: Cytochrome P450 3A4 (Homo sapiens) (UniProt P08684); assay: qHTS Assay for Inhibitors and Substrates of Cytochrome P450 3A4 (AID 884; active means well fitted curve in the direction sought with a large enough effect; an effect the other way counts as inactive or inconclusive; further: nearly all actives have a fitted effect of over 50% in size; further: potency means the concentration at half of the fitted maximal effect); conditions: recombinant CYP3A4, Luciferin-PPXE luminescence; series mostly up to 57.1 µM
In short: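 Luminescent readout of luciferin produced by CYP3A4 (20 nM) dealkylation of Luciferin-PPXE, 25 uM (its KM). NADPH-driven reaction ran 60 min at RT after 10 min compound preincubation; data scaled to 57 uM ketoconazole as 100% inhibition.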

[12] = target: Cytochrome P450 3A4 (Homo sapiens) (UniProt P08684); assay: qHTS Assay for Activators of Cytochrome P450 3A4 (AID 885; active means well fitted curve in the direction sought with a large enough effect; an effect the other way counts as inactive or inconclusive; further: nearly all actives have a fitted effect of over 65% in size; further: potency means the concentration at half of the fitted maximal effect); conditions: recombinant CYP3A4, Luciferin-PPXE luminescence, 60 min; series mostly up to 57.1 µM
In short: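 CYP3A4 activity: Luciferin-PPXE O-dealkylation, 25uM substrate, 200mM KPO4, RT throughout. Read-out is luciferase luminescence; higher values reflect activation.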

[13] = Confirmation and Secondary Assay for Modulators of Hemoglobin Beta Chain Splicing at IVS2 654 locus (AID 910; active means well fitted curve in the direction sought with a large enough effect; an effect the other way counts as inactive or inconclusive;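 further: per-well total GFP intensity by laser scanning cytometry after 2-day treatment; % of control where 0% means no effect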); conditions: HeLa EGFP-654 splicing reporter, GFP fluorescence, 48 h; series mostly up to 46.1 µM
In short: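 HeLa cells stably carrying EGFP interrupted by mutant beta-globin IVS2-654 intron (CMV-driven) were treated with compound for 2 days at 37C; corrected splicing was scored as total peak GFP intensity per well (488 nm excitation, 500-520 nm emission).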

[14] = Confirmation and Secondary Assay for Modulators of Hemoglobin Beta Chain Splicing at IVS2 705 locus (AID 930; active means well fitted curve in the direction sought with a large enough effect; an effect the other way counts as inactive or inconclusive;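 further: HeLa cells stably expressing the EGFP-705 splicing reporter; GFP fluorescence per well restored by corrected splicing of the IVS2-705 intron in EGFP; % of control where 0% means no effect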); conditions: HeLa EGFP-705 splicing reporter, GFP fluorescence, 48 h; series mostly up to 46.1 µM
In short: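 HeLa IVS2-705 EGFP reporter cells, 500/well, compound 2 d at 37C; correct splicing yields fluorescent EGFP. Control: 500 nM antisense PNA. Read-out: total peak GFP intensity.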

[15] = target: Ubiquitin carboxyl-terminal hydrolase 1 (Homo sapiens) (UniProt O94782); assay: Inhibitors of USP1/UAF1: Pilot qHTS (AID 504865; active means well fitted curve in the direction sought with a large enough effect; an effect the other way counts as inactive or inconclusive;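 further: rhodamine fluorescence freed from ubiquitin-rhodamine substrate followed over time; top concentration of the series differs between compounds; on the % scale 0 is the no-effect control and ±100 the full control effect; nearly all actives have a fitted effect of over 35% in size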); conditions: purified USP1/UAF1, Ub-rhodamine cleavage fluorescence; series mostly up to 114 µM
In short: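 Kinetic fluorescence assay: 1nM USP1/UAF1, 15 min compound preincubation, then 150nM Ub-Rho; 480/540 nm.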

[16] = test system: HIV-1 nucleocapsid protein NCp7 (binding to TG oligonucleotide); assay: HIV Nucleocapsid (AID 346; call rule not given here;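 further: potency means the concentration at half of the fitted maximal effect; potency is for inhibitors that block NC binding and lower polarization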); conditions: HIV-1 NC / fluorescein-TGTGTGTG probe, fluorescence polarization
In short: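 NCp7 100 nM + fluorescein TG4xF 10 nM; Hepes pH 7.5/250mM NaCl/1uM ZnCl2/0.004% PEG 20000; 1 hr RT; FP, 45 s exposure; oligo-only wells as negative control.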

[17] = target: Glucocorticoid receptor (Homo sapiens) (UniProt P04150); assay: GR-GFP Redistribution (AID 450;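 active means compounds whose dose series gives a full or clear partial fitted curve of increased nuclear translocation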; further: potency means the concentration at half of the fitted maximal effect); conditions: U2OS GR-GFP nuclear translocation, laser cytometry, 2 h
[18] = qHTS profiling for inhibitors of Plasmodium falciparum proliferation (AID 504749; active means well fitted curve in the direction sought with a large enough effect; an effect the other way counts as inactive or inconclusive;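 further: 0% = DMSO vehicle and full inhibition = artemisinin control; nearly all actives have a fitted effect of over 60% in size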); conditions: P. falciparum in erythrocytes, SYBR Green DNA, 72 h, at 28.7 µM (top of the series)
In short: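 Fluorescence of SYBR Green-bound parasite DNA, read at 485/535 nm, served as the growth measure. Infected erythrocytes were cultured with compound 72 h; artemisinin (0.29 uM) and DMSO wells defined the normalization range.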

[19] = target: Voltage-gated inwardly rectifying potassium channel KCNH2 (Homo sapiens) (UniProt Q12809); assay: qHTS Assay for Small Molecule Inhibitors of the Human hERG Channel Activity (AID 588834; active means well fitted curve in the direction sought with a large enough effect; an effect the other way counts as inactive or inconclusive;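 further: U2OS cells transduced with hERG by BacMam; top concentration of the series differs between compounds; on the % scale 0 is the no-effect control and ±100 the full control effect; lower thallium flux fluorescence means stronger hERG block; nearly all actives have a fitted effect of over 50% in size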); conditions: U2OS BacMam hERG, FluxOR thallium flux fluorescence; series mostly up to 92.2 µM
In short: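 Cells were infected with hERG-BacMam virus for 4 hrs at room temperature, grown overnight, then seeded at 2000/well. After dye loading and roughly 10 min compound treatment, thallium influx was triggered and fluorescence recorded.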

[20] = measured here: cell count channel max response
[21] = measured here: lipid channel max response

Sequence of Cytochrome P450 1A2 (Homo sapiens) (P05177 whole entry, looked up): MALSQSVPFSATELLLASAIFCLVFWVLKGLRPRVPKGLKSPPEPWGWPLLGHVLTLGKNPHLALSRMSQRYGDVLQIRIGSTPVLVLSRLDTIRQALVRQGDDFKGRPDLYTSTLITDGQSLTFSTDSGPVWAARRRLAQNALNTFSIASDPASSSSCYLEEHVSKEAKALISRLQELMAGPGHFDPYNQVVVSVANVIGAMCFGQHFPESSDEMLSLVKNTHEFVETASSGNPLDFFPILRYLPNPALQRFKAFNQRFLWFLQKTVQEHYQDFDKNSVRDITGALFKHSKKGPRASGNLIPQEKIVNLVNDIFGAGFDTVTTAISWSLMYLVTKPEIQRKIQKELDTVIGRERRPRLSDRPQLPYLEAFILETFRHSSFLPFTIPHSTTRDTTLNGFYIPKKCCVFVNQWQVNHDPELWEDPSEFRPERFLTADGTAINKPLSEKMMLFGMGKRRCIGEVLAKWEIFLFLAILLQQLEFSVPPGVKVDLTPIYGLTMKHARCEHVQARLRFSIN
Sequence of Cytochrome P450 3A4 (Homo sapiens) (P08684 whole entry, looked up): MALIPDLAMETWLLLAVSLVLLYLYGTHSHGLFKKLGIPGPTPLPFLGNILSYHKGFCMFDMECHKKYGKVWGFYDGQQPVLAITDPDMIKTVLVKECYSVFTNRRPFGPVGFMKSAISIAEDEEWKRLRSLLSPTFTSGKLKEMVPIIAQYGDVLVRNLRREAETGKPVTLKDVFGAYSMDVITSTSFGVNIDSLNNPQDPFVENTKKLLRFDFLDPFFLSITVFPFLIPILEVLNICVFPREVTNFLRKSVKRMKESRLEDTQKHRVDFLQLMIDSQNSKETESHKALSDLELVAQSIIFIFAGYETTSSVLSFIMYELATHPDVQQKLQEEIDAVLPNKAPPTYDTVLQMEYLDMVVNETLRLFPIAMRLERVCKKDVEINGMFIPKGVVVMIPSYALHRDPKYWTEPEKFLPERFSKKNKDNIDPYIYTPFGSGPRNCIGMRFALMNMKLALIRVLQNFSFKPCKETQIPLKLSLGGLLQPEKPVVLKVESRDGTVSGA
Sequence of Lysosomal acid glucosylceramidase (Homo sapiens) (P04062 whole entry, looked up): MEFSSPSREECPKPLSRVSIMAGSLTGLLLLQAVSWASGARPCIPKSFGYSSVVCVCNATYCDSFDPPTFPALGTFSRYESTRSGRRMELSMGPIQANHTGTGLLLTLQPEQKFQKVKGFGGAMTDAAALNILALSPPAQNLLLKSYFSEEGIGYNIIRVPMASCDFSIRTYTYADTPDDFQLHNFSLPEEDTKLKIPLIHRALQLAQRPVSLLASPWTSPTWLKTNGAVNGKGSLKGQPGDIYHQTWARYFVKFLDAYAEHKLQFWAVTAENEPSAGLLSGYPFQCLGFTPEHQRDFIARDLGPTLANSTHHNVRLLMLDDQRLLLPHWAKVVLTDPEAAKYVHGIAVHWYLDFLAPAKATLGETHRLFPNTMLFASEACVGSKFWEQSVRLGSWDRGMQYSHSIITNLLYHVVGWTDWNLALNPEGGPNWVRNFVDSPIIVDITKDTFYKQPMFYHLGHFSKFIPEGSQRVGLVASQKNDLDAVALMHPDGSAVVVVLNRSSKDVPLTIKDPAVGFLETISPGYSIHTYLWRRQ
Sequence of Glucocorticoid receptor (Homo sapiens) (P04150 whole entry, looked up, the tested form may be a part): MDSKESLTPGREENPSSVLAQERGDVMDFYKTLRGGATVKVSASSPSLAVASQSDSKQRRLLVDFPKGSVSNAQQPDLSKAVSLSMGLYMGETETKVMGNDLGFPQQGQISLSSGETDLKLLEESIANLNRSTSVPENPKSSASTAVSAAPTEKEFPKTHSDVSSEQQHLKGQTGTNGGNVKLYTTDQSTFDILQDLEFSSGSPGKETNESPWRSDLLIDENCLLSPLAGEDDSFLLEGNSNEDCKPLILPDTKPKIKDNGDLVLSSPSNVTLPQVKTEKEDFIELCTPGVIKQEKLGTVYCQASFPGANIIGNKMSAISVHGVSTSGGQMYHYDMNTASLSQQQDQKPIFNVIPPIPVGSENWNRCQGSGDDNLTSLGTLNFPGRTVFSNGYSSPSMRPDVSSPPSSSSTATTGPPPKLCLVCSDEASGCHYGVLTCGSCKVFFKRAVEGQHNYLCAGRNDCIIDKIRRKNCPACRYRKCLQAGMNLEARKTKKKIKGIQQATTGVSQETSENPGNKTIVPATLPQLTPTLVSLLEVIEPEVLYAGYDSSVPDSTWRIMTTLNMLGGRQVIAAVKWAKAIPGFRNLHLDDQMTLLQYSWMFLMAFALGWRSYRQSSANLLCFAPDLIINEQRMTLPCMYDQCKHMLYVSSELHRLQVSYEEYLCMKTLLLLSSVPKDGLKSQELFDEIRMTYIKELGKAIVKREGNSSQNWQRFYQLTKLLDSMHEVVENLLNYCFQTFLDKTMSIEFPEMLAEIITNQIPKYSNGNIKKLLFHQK
Sequence of Ubiquitin carboxyl-terminal hydrolase 1 (Homo sapiens) (O94782 whole entry, looked up): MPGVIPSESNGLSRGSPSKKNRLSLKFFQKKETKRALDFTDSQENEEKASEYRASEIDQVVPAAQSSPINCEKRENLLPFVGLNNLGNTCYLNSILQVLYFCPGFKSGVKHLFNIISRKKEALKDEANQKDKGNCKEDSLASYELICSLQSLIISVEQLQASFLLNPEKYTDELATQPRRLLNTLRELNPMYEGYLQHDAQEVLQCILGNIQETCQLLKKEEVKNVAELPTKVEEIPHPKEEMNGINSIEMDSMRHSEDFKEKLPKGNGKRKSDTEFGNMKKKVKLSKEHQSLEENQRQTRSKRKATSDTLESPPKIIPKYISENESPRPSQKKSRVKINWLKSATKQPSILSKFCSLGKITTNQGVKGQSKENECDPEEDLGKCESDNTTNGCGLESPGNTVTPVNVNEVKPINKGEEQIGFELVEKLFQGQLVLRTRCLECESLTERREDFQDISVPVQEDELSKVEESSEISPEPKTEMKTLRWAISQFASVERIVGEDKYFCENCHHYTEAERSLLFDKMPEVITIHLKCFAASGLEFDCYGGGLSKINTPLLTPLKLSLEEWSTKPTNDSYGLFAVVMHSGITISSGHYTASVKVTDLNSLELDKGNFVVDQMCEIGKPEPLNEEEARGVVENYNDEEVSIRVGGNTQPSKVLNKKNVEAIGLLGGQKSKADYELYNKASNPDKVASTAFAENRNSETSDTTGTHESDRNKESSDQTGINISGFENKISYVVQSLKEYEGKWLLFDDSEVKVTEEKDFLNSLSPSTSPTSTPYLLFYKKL
Sequence of 3',5'-cyclic-AMP phosphodiesterase 4B (Homo sapiens) (Q07343 whole entry, looked up): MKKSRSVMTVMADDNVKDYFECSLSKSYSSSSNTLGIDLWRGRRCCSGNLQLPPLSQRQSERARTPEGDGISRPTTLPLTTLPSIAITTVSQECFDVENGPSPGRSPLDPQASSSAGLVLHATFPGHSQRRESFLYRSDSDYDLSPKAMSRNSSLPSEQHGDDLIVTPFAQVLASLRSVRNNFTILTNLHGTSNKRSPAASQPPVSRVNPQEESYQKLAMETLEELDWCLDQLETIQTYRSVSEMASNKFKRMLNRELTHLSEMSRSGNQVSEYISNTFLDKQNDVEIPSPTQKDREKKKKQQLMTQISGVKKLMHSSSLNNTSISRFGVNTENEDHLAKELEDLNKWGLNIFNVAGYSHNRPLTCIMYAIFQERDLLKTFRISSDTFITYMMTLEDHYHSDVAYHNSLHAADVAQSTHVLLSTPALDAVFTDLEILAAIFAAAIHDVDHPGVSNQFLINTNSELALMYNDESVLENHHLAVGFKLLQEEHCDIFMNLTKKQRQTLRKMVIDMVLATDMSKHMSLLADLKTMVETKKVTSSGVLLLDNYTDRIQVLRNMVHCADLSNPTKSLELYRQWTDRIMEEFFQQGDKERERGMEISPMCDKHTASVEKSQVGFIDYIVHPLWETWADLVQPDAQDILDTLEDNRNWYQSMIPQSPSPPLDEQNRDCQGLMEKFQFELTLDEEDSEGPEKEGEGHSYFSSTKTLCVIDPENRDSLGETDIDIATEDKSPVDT
Sequence of Cytochrome P450 2D6 (Homo sapiens) (P10635 whole entry, looked up): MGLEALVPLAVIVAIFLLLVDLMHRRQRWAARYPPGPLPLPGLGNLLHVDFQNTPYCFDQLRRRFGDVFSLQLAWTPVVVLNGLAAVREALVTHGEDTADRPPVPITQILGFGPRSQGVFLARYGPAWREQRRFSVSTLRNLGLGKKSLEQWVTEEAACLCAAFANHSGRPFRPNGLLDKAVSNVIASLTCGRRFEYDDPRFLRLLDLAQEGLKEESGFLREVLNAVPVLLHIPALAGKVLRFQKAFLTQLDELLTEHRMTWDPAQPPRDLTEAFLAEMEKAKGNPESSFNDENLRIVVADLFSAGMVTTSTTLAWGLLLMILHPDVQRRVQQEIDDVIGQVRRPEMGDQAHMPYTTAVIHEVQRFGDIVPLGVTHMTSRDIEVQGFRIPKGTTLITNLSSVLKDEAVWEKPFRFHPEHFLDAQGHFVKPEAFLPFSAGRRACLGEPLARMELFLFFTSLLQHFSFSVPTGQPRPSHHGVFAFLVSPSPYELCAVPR

c1cc(CN2CCC3(CCNCC3)CC2)ccn1
inactive: Potency [1] > 11.4 µM | outcome [2] | Potency [3] | activity change, negative = inhibition ([4]; at 7.69 µM (top of the series)) -8.56% | outcome [5] | Potency [6] > 46 µM | outcome [7] | Potency [8] | activity change, negative = inhibition ([9]; at 57.5 µM (top of the series)) 4.55%
18.5%: max response [9, 21]
10.7%: max response [9, 20]

CCC[C@@](C)(COC(N)=O)COC(=O)NC(C)C
inactive: outcome [2] | Potency [3] | activity change, negative = inhibition ([4]; at 17.2 µM (top of the series)) -5.77% | activity change, negative = inhibition ([4]; at 38 µM (top of the series)) -2.28% | outcome [5] | outcome [7] | Potency [10] | activity change, negative = inhibition ([9]; at 25.7 µM (top of the series)) -3.74%
7.74%: max response [9, 21]
10.2%: max response [9, 20]

ClC1=C(Cl)C2(Cl)C3C4C=CC(C4)C3C1(Cl)C2(Cl)Cl (stereo unspecified)
23.4%: max response [9, 21]
9.06%: max response [9, 20]
inactive: outcome [7] | Potency [12] | Potency [13] | Potency [14] | activity change, negative = inhibition ([9]; at 57.5 µM (top of the series)) 4.06% | Potency [15]
active: Potency [11] 3.16 µM

CC(C)NC(=O)N1CCC2(CCNCC2)CC1
7.12%: max response [9, 21]
1.41%: max response [9, 20]
inactive: Potency [16] > 20 µM | Potency [1] > 11.4 µM | outcome [2] | outcome [5] | outcome [7] | activity change, negative = inhibition ([9]; at 57.5 µM (top of the series)) 4%

Cc1nc2cnc(N3CCNCC3)nc2n(C)c1=O
inactive: Potency [16] > 20 µM | Potency [1] > 11.4 µM | outcome [2] | activity change, negative = inhibition ([4]; at 7.69 µM (top of the series)) 5.09% | outcome [5] | Potency [17] > 9.22 µM | Potency [6] > 46 µM | outcome [7] | Potency [8] | Potency [12] | activity change, negative = inhibition ([9]; at 57.5 µM (top of the series)) 5.19%
25.8%: max response [9, 21]
18.7%: max response [9, 20]

C#CCN(C)[C@@H](C)Cc1ccccc1
-0.249%: max response [9, 21]
inactive: outcome [2] | activity change, negative = inhibition ([4]; at 17.2 µM (top of the series)) -14.3% | activity change, negative = inhibition ([4]; at 38 µM (top of the series)) -2.85% | outcome [5] | Potency [17] > 46 µM and > 20.6 µM | Potency [6] > 46 µM and > 20.6 µM | outcome [7] | Potency [8] | activity change, negative = inhibition ([9]; at 25.7 µM (top of the series)) -2.3% | activity, negative = inhibition ([18]; parasite line A) -9.65% | activity, negative = inhibition ([18]; parasite line B) 13.3%
active: Potency [3] 25.1 µM and 10 µM
2.02%: max response [9, 20]

CCOCN(C(=O)CCl)c1c(C)cccc1CC
active: Potency [12] 15.8 µM
-5.22%: max response [9, 21]
inactive: outcome [7] | Potency [11] | Potency [13] | Potency [14] | activity change, negative = inhibition ([9]; at 57.5 µM (top of the series)) 0.371% | Potency [15] | Potency [19]
-6.11%: max response [9, 20]

CN1CCc2cc3c(cc2[C@@H]1[C@@H]1OC(=O)c2c1ccc1c2OCO1)OCO3
-3.68%: max response [9, 20]
inactive: outcome [2] | activity change, negative = inhibition ([4]; at 17.2 µM (top of the series)) 4.41% | activity change, negative = inhibition ([4]; at 38 µM (top of the series)) -4.78% | outcome [5] | Potency [17] > 46 µM and > 20.6 µM | Potency [6] > 46 µM and > 20.6 µM | Potency [12] | Potency [10] | activity change, negative = inhibition ([9]; at 25.7 µM (top of the series)) -1.13% | Potency [15]
active: Potency [3] 15.8 µM | Potency [11] 0.794 µM
-5.44%: max response [9, 21]

c1ccc(N2CCC3(CCNCC3)CC2)cc1
inactive: Potency [16] > 20 µM | Potency [1] > 11.4 µM | outcome [2] | Potency [3] | activity change, negative = inhibition ([4]; at 7.69 µM (top of the series)) -12.2% | outcome [5] | Potency [6] > 46 µM | outcome [7] | Potency [8] | activity change, negative = inhibition ([9]; at 57.5 µM (top of the series)) -3.07%
-8.78%: max response [9, 21]
-7.04%: max response [9, 20]
